Nox1 inh: inhibitors of human NADPH oxidase 1 (Nox1); Q9Y5S8; AID 1792, 2009; 0.81% of 16,000 active; inhibition, % at 6.7 µM; HT29 cells, luminol chemiluminescence ROS
luminol inh ctr: counter-screen for Nox1 inhibitors: inhibitors of luminol chemiluminescence. HRP/luminol/H2O2 chemiluminescence counterscreen. inhibition, % at 6.7 µM. 0.4% of 16,000 active. AID 1823, 2009; also: reference of the scale not given here
PME-1 Maybr inh: inhibitors of human PME-1 in Maybridge library; Protein phosphatase methylesterase 1 (Homo sapiens), Q9Y570; recombinant PME-1, FP-Rh probe fluorescence polarization; inhibition, % at 9 µM; 0.5% of 16,000 active; in the data active = inhibition above about 30%
rat GALR2 ag: agonists of rat galanin receptor 2 (GALR2); cell-based GALR2 agonist screen; activation, % at 10 µM; Galanin receptor type 2 (Rattus norvegicus), O08726; 0.5% of 16,000 active; in the data active = activation above about 15%
Of the large screens only hits and unclear results are named; the others gave an inactive call. The list is not random: actives were taken first. Their share in the collection is about 2.2%. Rule as the data show it, unless noted: active = inhibition above about 75%; inactive = the rest.

CSc1cccc(NC(=S)NCc2ccc(C#N)cc2)c1	PME-1 Maybr inh 60.6
CSC1=NS(=O)(=O)c2c(C)nn(C)c2S1	Nox1 inh 88.9
O=[N+]([O-])c1ccc(-c2ccc(/C=N/NC(=S)NCC3CCCO3)o2)cc1 (configuration not stated)	none
NS(=O)(=O)c1cccc(NC(=O)c2cnc3ccccc3n2)c1	none
c1ccc(COc2ccc(CCC3OCCO3)cc2)cc1	rat GALR2 ag 15.0
Nc1nc(Nc2ccccc2)n[nH]1	Nox1 inh 77.5
O=c1[nH]c2cccnc2[nH]c1=O	none
O=C1c2ccccc2C(=O)N1Oc1ccc([N+](=O)[O-])c([N+](=O)[O-])c1	none
O=C1NC(=S)N/C1=C\c1ccccc1Cl	luminol inh ctr 75.4

Bioassay records as filed in PubChem.
